# Measured values as given in PubChem BioAssay (NCI).
# This is part of a sample that, as a whole, favours compounds with a hit. Of some 79,000 tested, about 15% had one in any assay. A number with no mark means an inactive call. Calls of active or inactive are those of the source. Rule as the data show it: active = growth inhibition above about 70%; inactive = the rest.
# Tests used:
# [1] = NCI Yeast Anticancer Drug Screen. Data for the rad52 strain (AID 147);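 also: 0% = growth of vehicle-treated control cultures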; conditions: S. cerevisiae rad52 mutant growth inhibition, hits give high values
# Summary of the method: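 DNA repair-defective yeast; compound exposure; growth scored against vehicle controls.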
# [2] = NCI Yeast Anticancer Drug Screen. Data for the wt1 strain (AID 149);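 also: 0% = growth of vehicle-treated wt1 cultures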; conditions: S. cerevisiae wt1 strain (SPY 50644) growth inhibition, hits give high values
# Summary of the method: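 Compounds are added to wt1 yeast cultures. Growth is then measured. Inhibition is expressed relative to vehicle-treated controls.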
# [3] = NCI Yeast Anticancer Drug Screen. Data for the rad50EPP+ strain (AID 151);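 also: 0% = growth of vehicle-treated control cultures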; conditions: S. cerevisiae rad50 mutant strain, hits give high values
# Summary of the method: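 rad50EPP+ yeast treated with test compounds. Readout: growth vs vehicle control.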
# [4] = NCI Yeast Anticancer Drug Screen. Data for the rad50 strain (AID 155);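 also: 0% = growth of vehicle-only cultures of the same strain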; conditions: S. cerevisiae rad50 strain growth inhibition, hits give high values
# Summary of the method: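 Inhibition values express reduced yeast growth in compound-treated cultures relative to vehicle-treated controls.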
# [5] = NCI Yeast Anticancer Drug Screen. Data for the mec2-1 strain (AID 157); conditions: S. cerevisiae mec2-1 strain, hits give high values
# Summary of the method: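 Growth inhibition is read against vehicle-treated controls after compound exposure of the mec2-1 yeast strain, which is defective in DNA damage repair or cell cycle control.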
# [6] = NCI Yeast Anticancer Drug Screen. Data for the rad14 strain (AID 159);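 also: 0% = growth of vehicle-treated control cultures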; conditions: S. cerevisiae rad14 strain growth inhibition, hits give high values
# Summary of the method: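 A mutant yeast strain defective in DNA damage repair is treated with compound; inhibition of its growth is scored against untreated, vehicle-exposed cultures.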
# [7] = NCI Yeast Anticancer Drug Screen. Data for the sgs1 mgt1 strain (AID 161);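 also: 0% = growth of cultures given vehicle only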; conditions: S. cerevisiae sgs1 mgt1 strain, hits give high values
# Summary of the method: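 Percent growth inhibition was derived by comparing compound-exposed mutant yeast with vehicle-exposed cultures. The strain carries alterations in DNA damage repair.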
# [8] = NCI Yeast Anticancer Drug Screen. Data for the CLN2oe strain (AID 163);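 also: 0% = growth of vehicle-only control cultures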; conditions: S. cerevisiae CLN2oe strain, hits give high values
# Summary of the method: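 Compound-treated yeast; growth vs vehicle ctrl = % inhibition. Genetically altered strain (cell-cycle control).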
# [9] = NCI Yeast Anticancer Drug Screen. Data for the cln2 rad14 strain (AID 165);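 also: 0% = growth equal to vehicle treated cultures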; conditions: S. cerevisiae cln2 rad14 strain, hits give high values
# Summary of the method: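 Growth inhibition, relative to vehicle-treated controls, is the read-out. The test organism is a yeast strain with defined genetic alterations, cln2 rad14.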
# [10] = NCI Yeast Anticancer Drug Screen. Data for the bub3 strain (AID 167); conditions: S. cerevisiae bub3 mutant strain, hits give high values
# Summary of the method: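 Steps: expose the mutant yeast strain to compound; grow alongside vehicle-treated cultures; measure growth; express inhibition against the vehicle cultures.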
# [11] = NCI Yeast Anticancer Drug Screen. Data for the wt2 strain (AID 169);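 also: 0% = growth of vehicle-treated yeast cultures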; conditions: S. cerevisiae wt2 strain growth inhibition, hits give high values
# Summary of the method: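 Compound exposure of yeast; growth compared with vehicle controls; inhibition reported.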
# [12] = NCI Yeast Anticancer Drug Screen. Data for the mlh1 strain (AID 171);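 also: 0% = growth of vehicle-treated control cultures of the same strain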; conditions: S. cerevisiae mlh1 strain growth inhibition, hits give high values
# Summary of the method: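 Compounds are applied to a genetically altered yeast strain, and its growth is compared with that of vehicle-treated cultures to give percent inhibition.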
# [13] = NCI Yeast Anticancer Drug Screen. Data for the sgs1 strain (AID 173);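 also: 0% = growth of vehicle-only control cultures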; conditions: S. cerevisiae sgs1 mutant, hits give high values
# Summary of the method: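 Compounds applied to genetically altered yeast; growth compared with vehicle-treated cultures to give % inhibition.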
# [14] = NCI Yeast Anticancer Drug Screen. Data for the mlh1 rad18 strain (AID 175); conditions: S. cerevisiae mlh1 rad18 strain growth inhibition, hits give high values
# Summary of the method: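 Cells of a genetically altered yeast strain, deficient in DNA damage repair, were treated with compound. Their growth was then compared with that of vehicle-treated cultures to give inhibition.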
# [15] = NCI Yeast Anticancer Drug Screen. Data for the rad18 strain (AID 177); conditions: S. cerevisiae rad18 mutant growth inhibition, hits give high values
# Summary of the method: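 Compounds are applied to a repair-deficient yeast strain, and growth is compared with that of vehicle-treated cultures to give percent inhibition.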
# [16] = at 5.0 µM (retest, dose inferred, filed as 0.5)
# [17] = at 50.0 µM (retest, dose inferred, filed as 5.0)
compound,measurement,setting,value
CC1=C(C)C(=O)C2=C(OCCO2)C1=O,growth inhibition,[1]; at 1.2 µM,-6%
same,growth inhibition,[1]; at 3.7 µM,-8%
same,growth inhibition,[1]; at 11.0 µM,1%
same,growth inhibition,[1]; at 33.0 µM,23%
same,growth inhibition,[1]; at 100.0 µM,82% (active)
same,growth inhibition,[2]; at 1.2 µM,-4%
same,growth inhibition,[2]; at 3.7 µM,-5%
same,growth inhibition,[2]; at 11.0 µM,-5%
same,growth inhibition,[2]; at 33.0 µM,-4%
same,growth inhibition,[2]; at 100.0 µM,17%
same,growth inhibition,[3]; at 1.2 µM,-3%
same,growth inhibition,[3]; at 3.7 µM,-3%
same,growth inhibition,[3]; at 11.0 µM,5%
same,growth inhibition,[3]; at 33.0 µM,10%
same,growth inhibition,[3]; at 100.0 µM,46%
same,growth inhibition,[4]; at 1.2 µM,-3%
same,growth inhibition,[4]; at 3.7 µM,0%
same,growth inhibition,[4]; [16],-23%
same,growth inhibition,[4]; at 11.0 µM,7%
same,growth inhibition,[4]; at 33.0 µM,33%
same,growth inhibition,[4]; [17],87% (active)
same,growth inhibition,[4]; at 50.0 µM,1%
same,growth inhibition,[4]; at 100.0 µM,88% (active)
same,growth inhibition,[5]; at 1.2 µM,-3%
same,growth inhibition,[5]; at 3.7 µM,-3%
same,growth inhibition,[5]; [16],-8%
same,growth inhibition,[5]; at 11.0 µM,-5%
same,growth inhibition,[5]; at 33.0 µM,-1%
same,growth inhibition,[5]; [17],24%
same,growth inhibition,[5]; at 50.0 µM,-3.25%
same,growth inhibition,[5]; at 100.0 µM,20%
same,growth inhibition,[6]; at 1.2 µM,-1%
same,growth inhibition,[6]; at 3.7 µM,-1%
same,growth inhibition,[6]; at 11.0 µM,4%
same,growth inhibition,[6]; at 33.0 µM,17%
same,growth inhibition,[6]; at 100.0 µM,71% (active)
same,growth inhibition,[7]; [16],-10%
same,growth inhibition,[7]; [17],21%
same,growth inhibition,[7]; at 50.0 µM,29.8%
same,growth inhibition,[8]; at 1.2 µM,0%
same,growth inhibition,[8]; at 3.7 µM,-4%
same,growth inhibition,[8]; at 11.0 µM,3%
same,growth inhibition,[8]; at 33.0 µM,15%
same,growth inhibition,[8]; at 100.0 µM,27%
same,growth inhibition,[9]; [16],3%
same,growth inhibition,[9]; [17],29%
same,growth inhibition,[9]; at 50.0 µM,3.35%
same,growth inhibition,[10]; at 1.2 µM,0%
same,growth inhibition,[10]; at 3.7 µM,2%
same,growth inhibition,[10]; [16],-22%
same,growth inhibition,[10]; at 11.0 µM,9%
same,growth inhibition,[10]; at 33.0 µM,18%
same,growth inhibition,[10]; [17],35%
same,growth inhibition,[10]; at 50.0 µM,59.4%
same,growth inhibition,[10]; at 100.0 µM,48%
same,growth inhibition,[11]; at 1.2 µM,-9%
same,growth inhibition,[11]; at 3.7 µM,-12%
same,growth inhibition,[11]; at 11.0 µM,-2%
same,growth inhibition,[11]; at 33.0 µM,-13%
same,growth inhibition,[11]; at 100.0 µM,-5%
same,growth inhibition,[12]; at 1.2 µM,-4%
same,growth inhibition,[12]; at 3.7 µM,-3%
same,growth inhibition,[12]; at 11.0 µM,3%
same,growth inhibition,[12]; at 33.0 µM,14%
same,growth inhibition,[12]; at 100.0 µM,54%
same,growth inhibition,[13]; at 1.2 µM,-22%
same,growth inhibition,[13]; at 3.7 µM,23%
same,growth inhibition,[13]; at 11.0 µM,-14%
same,growth inhibition,[13]; at 33.0 µM,26%
same,growth inhibition,[13]; at 100.0 µM,88% (active)
same,growth inhibition,[14]; [16],4%
same,growth inhibition,[14]; [17],50%
same,growth inhibition,[14]; at 50.0 µM,26%
same,growth inhibition,[15]; at 1.2 µM,-5%
same,growth inhibition,[15]; at 3.7 µM,-5%
same,growth inhibition,[15]; at 11.0 µM,-4%
same,growth inhibition,[15]; at 33.0 µM,6%
same,growth inhibition,[15]; at 100.0 µM,54%
CC(=O)CC(c1ccccc1)c1c(O)c2ccccc2oc1=O (stereo unspecified),growth inhibition,[1]; at 1.2 µM,5%
same,growth inhibition,[1]; at 3.7 µM,-1%
same,growth inhibition,[1]; at 11.0 µM,-4%
same,growth inhibition,[1]; at 33.0 µM,16%
same,growth inhibition,[1]; at 100.0 µM,75% (active)
same,growth inhibition,[2]; at 1.2 µM,-10%
same,growth inhibition,[2]; at 3.7 µM,-10%
same,growth inhibition,[2]; at 11.0 µM,-12%
same,growth inhibition,[2]; at 33.0 µM,10%
same,growth inhibition,[2]; at 100.0 µM,64%
same,growth inhibition,[3]; at 1.2 µM,15%
same,growth inhibition,[3]; at 3.7 µM,4%
same,growth inhibition,[3]; at 11.0 µM,-3%
same,growth inhibition,[3]; at 33.0 µM,-4%
same,growth inhibition,[3]; at 100.0 µM,-16%
same,growth inhibition,[4]; at 1.2 µM,6%
same,growth inhibition,[4]; at 3.7 µM,5%
same,growth inhibition,[4]; [16],70% (active)
same,growth inhibition,[4]; at 11.0 µM,6%
same,growth inhibition,[4]; at 33.0 µM,20%
same,growth inhibition,[4]; [17],95% (active)
same,growth inhibition,[4]; at 50.0 µM,46.8%
same,growth inhibition,[4]; at 100.0 µM,76% (active)
same,growth inhibition,[5]; at 1.2 µM,-9%
same,growth inhibition,[5]; at 3.7 µM,-9%
same,growth inhibition,[5]; [16],61%
same,growth inhibition,[5]; at 11.0 µM,-4%
same,growth inhibition,[5]; at 33.0 µM,12%
same,growth inhibition,[5]; [17],97% (active)
same,growth inhibition,[5]; at 50.0 µM,31.5%
same,growth inhibition,[5]; at 100.0 µM,67%
same,growth inhibition,[6]; at 1.2 µM,-4%
same,growth inhibition,[6]; at 3.7 µM,0%
same,growth inhibition,[6]; at 11.0 µM,-8%
same,growth inhibition,[6]; at 33.0 µM,19%
same,growth inhibition,[6]; at 100.0 µM,68%
same,growth inhibition,[7]; [16],-1%
same,growth inhibition,[7]; [17],89% (active)
same,growth inhibition,[7]; at 50.0 µM,55.4%
same,growth inhibition,[8]; at 1.2 µM,17%
same,growth inhibition,[8]; at 3.7 µM,22%
same,growth inhibition,[8]; at 11.0 µM,6%
same,growth inhibition,[8]; at 33.0 µM,39%
same,growth inhibition,[8]; at 100.0 µM,70% (active)
same,growth inhibition,[9]; [16],22%
same,growth inhibition,[9]; [17],90% (active)
same,growth inhibition,[9]; at 50.0 µM,54.6%
same,growth inhibition,[10]; at 1.2 µM,11%
same,growth inhibition,[10]; at 3.7 µM,13%
same,growth inhibition,[10]; [16],29%
same,growth inhibition,[10]; at 11.0 µM,14%
same,growth inhibition,[10]; at 33.0 µM,45%
same,growth inhibition,[10]; [17],86% (active)
same,growth inhibition,[10]; at 50.0 µM,62.1%
same,growth inhibition,[10]; at 100.0 µM,79% (active)
same,growth inhibition,[11]; at 1.2 µM,-20%
same,growth inhibition,[11]; at 3.7 µM,-9%
same,growth inhibition,[11]; at 11.0 µM,-13%
same,growth inhibition,[11]; at 33.0 µM,11%
same,growth inhibition,[11]; at 100.0 µM,77% (active)
same,growth inhibition,[12]; at 1.2 µM,-15%
same,growth inhibition,[12]; at 3.7 µM,-3%
same,growth inhibition,[12]; at 11.0 µM,3%
same,growth inhibition,[12]; at 33.0 µM,43%
same,growth inhibition,[12]; at 100.0 µM,85% (active)
same,growth inhibition,[13]; at 1.2 µM,11%
same,growth inhibition,[13]; at 3.7 µM,14%
same,growth inhibition,[13]; at 11.0 µM,7%
same,growth inhibition,[13]; at 33.0 µM,42%
same,growth inhibition,[13]; at 100.0 µM,84% (active)
same,growth inhibition,[14]; [16],32%
same,growth inhibition,[14]; [17],99% (active)
same,growth inhibition,[14]; at 50.0 µM,44.5%
same,growth inhibition,[15]; at 1.2 µM,-12%
same,growth inhibition,[15]; at 3.7 µM,1%
same,growth inhibition,[15]; at 11.0 µM,11%
same,growth inhibition,[15]; at 33.0 µM,27%
same,growth inhibition,[15]; at 100.0 µM,78% (active)
